Test systems include SR leukemia; RPMI-8226 leukemia; OVCAR-8 ovarian; OVCAR-5 ovarian; OVCAR-4 ovarian; SK-OV-3 ovarian; IGROV1 ovarian; OVCAR-3 ovarian; HS 578T breast; NCI/ADR-RES ovarian; T-47D breast; BT-549 breast; MDA-MB-435 melanoma; SW-620 colon; MCF7 breast; HCT-116 colon; HCC-2998 colon; KM12 colon.
Holding throughout (test): NCI-60 one-dose screen, 48 h (100 = growth as untreated, 0 = no growth, -100 = all killed)
Holding throughout (details): 10 µM

SMILES strings stand for the structures. About 83,000 compounds went through this panel and 20% of them were active in at least one assay; those are over-represented in the sample as a whole.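 The endpoint reported here, percent growth, reads 100 for growth as untreated, 0 for no net growth and -100 for all cells dead.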 A number with no mark means an inactive call. The source made the active and inactive calls. The calls were made as follows: active = growth percent below 10; inactive = the rest.

On to `O=C(Nc1cccc(F)c1)Nc1cccc(Cl)c1`, for which the growth was 49.9% in the test with SR leukemia; 66.6% with RPMI-8226 leukemia; 78.6% with OVCAR-8 ovarian; 94.9% in the test with OVCAR-5 ovarian; 87.2% with OVCAR-4 ovarian; 114% in the test with SK-OV-3 ovarian. Also, the growth in the test with IGROV1 ovarian was 111%; in the test with OVCAR-3 ovarian, 14.4%; with HS 578T breast, 97.3%; in the test on NCI/ADR-RES ovarian it was 89.1%; in the test with T-47D breast, 76.5%; with BT-549 breast it was 104%. Also, the growth is 89.9% in the test on MDA-MB-435 melanoma; 74% in the test with SW-620 colon; 87.8% with MCF7 breast; 92.3% with HCT-116 colon; 89.9% in the test on HCC-2998 colon; 47.6% with KM12 colon.
In the case of `C#CCn1c(-c2cccc(OCCCCl)c2)nc2c1c(=O)n(C)c(=O)n2C`, the growth is 43.6% with SR leukemia; 10.5% in the test with RPMI-8226 leukemia; 54.8% in the test on OVCAR-8 ovarian; 98.9% in the test with OVCAR-5 ovarian; 57% with OVCAR-4 ovarian; 93.7% in the test with SK-OV-3 ovarian. In addition, the growth is 73.9% in the test on IGROV1 ovarian; 58.1% with OVCAR-3 ovarian; 99% in the test on HS 578T breast; 66.1% in the test with NCI/ADR-RES ovarian; 18% with T-47D breast; 13.8% with BT-549 breast. In addition, the growth with MDA-MB-435 melanoma was 78.9%; in the test with SW-620 colon, 95%; in the test with MCF7 breast it was 84.7%; with HCT-116 colon, 51.9%; in the test on HCC-2998 colon, 104%; in the test on KM12 colon, 56.5%.
With `O=c1c2cccc3c(Nc4ccc(Br)cn4)ccc(c32)c2nc3ccccc3n12`, the growth in the test with SR leukemia is 52.9%; in the test on RPMI-8226 leukemia, 56.2%; in the test on OVCAR-8 ovarian, 103%; in the test on OVCAR-5 ovarian, 90.7%; in the test with OVCAR-4 ovarian, 53.7%; with SK-OV-3 ovarian, 94.3%. The growth in the test with IGROV1 ovarian is 48.9%; in the test on OVCAR-3 ovarian, 94.1%; with HS 578T breast, 81.2%; in the test on NCI/ADR-RES ovarian it was 93.5%; in the test on T-47D breast, 18.9%; with BT-549 breast it was 84.4%. The growth was 97% in the test on MDA-MB-435 melanoma; 94.8% in the test with SW-620 colon; 4.15% (active) in the test on MCF7 breast; 88.2% in the test on HCT-116 colon; 74.8% in the test on HCC-2998 colon; 77.2% with KM12 colon.
As to `CCCCCCCCCCCCCC[n+]1ccccc1`, the growth is -22.6% (active) in the test with SR leukemia; -57% (active) in the test with RPMI-8226 leukemia; -68.7% (active) with OVCAR-8 ovarian; 5.24% (active) with OVCAR-5 ovarian; -6.58% (active) with OVCAR-4 ovarian; -0.0653% (active) in the test with SK-OV-3 ovarian. In addition, the growth with IGROV1 ovarian was -60.4% (active); with OVCAR-3 ovarian, -51.2% (active); in the test on HS 578T breast it was -12.6% (active); with NCI/ADR-RES ovarian, 73.3%; in the test on T-47D breast, 12.7%; with BT-549 breast, -42.4% (active). The growth in the test with MDA-MB-435 melanoma was -87.6% (active); in the test on SW-620 colon, 2.31% (active); in the test with MCF7 breast, 2.73% (active); in the test on HCT-116 colon, -44.3% (active); in the test with HCC-2998 colon it was -72.1% (active); in the test on KM12 colon it was -86.1% (active).
For `CCOCC[P+](c1ccccc1)(c1ccccc1)c1ccccc1`, the growth in the test on SR leukemia is 21.4%; in the test with RPMI-8226 leukemia, 1.2% (active); with OVCAR-8 ovarian it was 46.5%; in the test on OVCAR-5 ovarian, 76.2%; in the test with OVCAR-4 ovarian, 36.4%; in the test on SK-OV-3 ovarian, 60.3%. For the same compound, the growth in the test on IGROV1 ovarian was 46.9%; with OVCAR-3 ovarian it was 33.8%; in the test with HS 578T breast, 79.1%; in the test with NCI/ADR-RES ovarian it was 100%; in the test on T-47D breast, 18%; with BT-549 breast, 36.9%. In addition, the growth was 28.8% in the test on MDA-MB-435 melanoma; 60% in the test with SW-620 colon; 31.1% in the test with MCF7 breast; 38.1% in the test on HCT-116 colon; 31.7% in the test on HCC-2998 colon; 25.8% with KM12 colon.
As for `O=C(NCc1cn(Cc2cccc(Oc3ccccc3)c2)nn1)c1cccnc1Nc1ccccc1`, the growth in the test with SR leukemia was 16.3%; in the test on RPMI-8226 leukemia, 52.7%; in the test with OVCAR-8 ovarian, 62.6%; in the test on OVCAR-5 ovarian, 89.1%; with OVCAR-4 ovarian it was 74.9%; in the test on SK-OV-3 ovarian it was 49.6%. Also, the growth is 94.1% with IGROV1 ovarian; 42.1% in the test on OVCAR-3 ovarian; 54.7% with HS 578T breast; 23.6% in the test on NCI/ADR-RES ovarian; 72.3% in the test on T-47D breast; 81.8% in the test on BT-549 breast. For the same compound, the growth in the test with MDA-MB-435 melanoma is -8.66% (active); in the test on SW-620 colon, 40.8%; with MCF7 breast it was 18.1%; with HCT-116 colon it was 26.1%; in the test on HCC-2998 colon it was 57.1%; with KM12 colon, 29.5%.
With `FC(F)(F)c1ccc(-c2cnc(Br)nc2NC2CCCCCC2)cc1`, the growth is 51% with SR leukemia; -4.63% (active) in the test with RPMI-8226 leukemia; 24.1% in the test with OVCAR-8 ovarian; 63.2% in the test with OVCAR-5 ovarian; 22.6% in the test with OVCAR-4 ovarian; 71.6% in the test on SK-OV-3 ovarian. For the same compound, the growth was 36.1% in the test with IGROV1 ovarian; 10.8% in the test on OVCAR-3 ovarian; 53.4% in the test on HS 578T breast; 77.9% in the test with NCI/ADR-RES ovarian; 19.3% with T-47D breast; 56.6% in the test with BT-549 breast. In addition, the growth is 20.4% with MDA-MB-435 melanoma; 28.2% in the test with SW-620 colon; 27.1% in the test on MCF7 breast; 20.3% in the test on HCT-116 colon; 72.1% with HCC-2998 colon; 25% with KM12 colon.
Take `N#CN1CC[C@H](C(=O)Nc2ncc(-c3ccncc3)s2)C1`: the growth in the test with SR leukemia was 1.53% (active); in the test on RPMI-8226 leukemia, 7.02% (active); in the test on OVCAR-8 ovarian it was 2.72% (active); with OVCAR-5 ovarian, 5.32% (active); in the test with OVCAR-4 ovarian, 3.57% (active); in the test with SK-OV-3 ovarian, 2.96% (active). The growth in the test with IGROV1 ovarian was 12.5%; in the test with OVCAR-3 ovarian, -22.1% (active); in the test on HS 578T breast, 2.54% (active); in the test on NCI/ADR-RES ovarian it was 5.43% (active); in the test on T-47D breast it was -23.4% (active); in the test with BT-549 breast, -14.7% (active). Moreover, the growth with MDA-MB-435 melanoma is 6.91% (active); in the test with SW-620 colon it was 7.08% (active); with MCF7 breast it was 2.99% (active); with HCT-116 colon, 1.83% (active); with HCC-2998 colon, 4.61% (active); in the test on KM12 colon, -1.2% (active).
